Data: PubChem BioAssay AID488969 (Vanderbilt High Throughput Screening Facility, 2010)
Over roughly 110,000 compounds, “z-score” has its median near -0.1; the highest 2% begin near 2. This is one part of a sample in which the highest values are shown more often than they occur. Activity calls are given as the source filed them.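 The calls were made as follows: active = z-score in the third read window above 3 or below -3; inactive = the rest.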

target: Metabotropic glutamate receptor 8 (Rattus norvegicus) (UniProt P70579); experiment: mGluR8 Gi/Go-coupled signaling modulation – cell-based, rat, thallium flux, HTS, primary screen (AID 488969); conditions: HEK293 rat mGluR8, GIRK (G protein-gated inwardly rectifying potassium channel) thallium flux, FluoZin2; at 10 µM; stronger effect = higher value; submaximal glutamate (EC20) added with thallium
Sequence (P70579 whole entry, looked up): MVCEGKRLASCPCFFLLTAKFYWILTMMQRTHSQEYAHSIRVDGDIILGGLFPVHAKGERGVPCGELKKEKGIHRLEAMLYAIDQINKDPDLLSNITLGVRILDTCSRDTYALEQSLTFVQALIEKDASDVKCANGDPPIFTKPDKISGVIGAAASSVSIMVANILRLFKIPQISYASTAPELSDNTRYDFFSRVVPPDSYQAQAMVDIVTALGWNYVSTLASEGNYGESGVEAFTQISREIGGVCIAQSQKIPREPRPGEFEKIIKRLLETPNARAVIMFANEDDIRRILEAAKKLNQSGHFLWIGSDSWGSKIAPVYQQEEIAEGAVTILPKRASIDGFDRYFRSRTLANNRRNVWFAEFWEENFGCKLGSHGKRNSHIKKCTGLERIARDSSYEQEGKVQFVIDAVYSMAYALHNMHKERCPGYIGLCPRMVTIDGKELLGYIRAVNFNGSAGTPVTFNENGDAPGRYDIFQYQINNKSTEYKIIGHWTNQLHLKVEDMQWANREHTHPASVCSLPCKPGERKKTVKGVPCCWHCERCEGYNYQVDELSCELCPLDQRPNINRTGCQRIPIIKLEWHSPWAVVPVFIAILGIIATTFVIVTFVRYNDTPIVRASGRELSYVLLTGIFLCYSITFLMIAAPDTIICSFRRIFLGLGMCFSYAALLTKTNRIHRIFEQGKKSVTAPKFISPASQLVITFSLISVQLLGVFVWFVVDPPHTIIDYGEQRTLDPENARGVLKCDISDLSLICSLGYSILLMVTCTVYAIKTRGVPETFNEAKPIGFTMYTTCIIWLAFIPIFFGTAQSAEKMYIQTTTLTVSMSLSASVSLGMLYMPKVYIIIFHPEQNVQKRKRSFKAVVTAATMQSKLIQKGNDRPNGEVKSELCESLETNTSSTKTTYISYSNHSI

| SMILES | z-score |
| --- | --- |
| COc1cccc(C(=O)/C=C/Nc2cccc(O)c2)c1 | -0.665 |
| S=C(Nc1ccccc1)Nc1cc(Cl)ccc1Oc1ccccc1 | 3.43 (active) |
| CN1C(=O)c2ccccc2C(C(=O)NCC2CCCO2)C1c1c[nH]c2ccccc12 (centres undefined) | -1.14 |
| Fc1cccc(Cl)c1CSc1nnc(COc2cccc3cccnc23)o1 | -0.675 |
| CCC1(C)Cc2c(sc3c2c(=O)n(C)c2nnc(SCC(=O)c4ccccc4)n32)CO1 (centres undefined) | -0.469 |
| CC(C)(C)NC(=O)C(c1ccncc1)N(C(=O)Cn1nnc(-c2cccs2)n1)C1CCCCC1 (centres undefined) | -0.081 |
| Cc1ccc(NS(=O)(=O)c2cc([N+](=O)[O-])ccc2NNC(=S)Nc2cccc(Cl)c2)c(C)c1 | -0.12 |
| Cc1ccc(C(=O)Oc2ccc(Cl)c3cccnc23)cc1[N+](=O)[O-] | 0.387 |
| CCOc1ccc(N(CC)S(=O)(=O)c2ccc3c(c2)n(C)c(=O)c(=O)n3C)cc1 | -0.239 |
| O=C1c2ccccc2CN1CCNS(=O)(=O)c1ccc(Cl)cc1 | -0.0894 |
| Cc1nc(NNC(=O)c2ccc(Cl)cc2Cl)cc(-c2ccccc2)n1 | 0.141 |
| CCOC(=O)c1cc(NC(=O)c2cc(C)on2)cc(C(=O)OCC)c1 | -0.369 |
| COC(=O)c1ccc(/C=N/N2CCN(Cc3ccc(C)cc3C)CC2)cc1 | 2.42 |
| COc1ccc(OC)c(NC(=O)CSc2ncccn2)c1 | -0.134 |
| Nc1cc(-c2ccc(Cl)cc2)nn1S(=O)(=O)c1ccc(Cl)cc1 | -0.0623 |
| Cc1ccccc1C(=O)N1CCN(c2ccc([N+](=O)[O-])c(NCc3cccnc3)c2)CC1 | -0.418 |
| CCCN1CCC(NC(=O)Nc2ccc(OC)c(OC)c2)CC1 | 0.00828 |
| COC(=O)c1cccc(NC(=S)Nc2cccc(Cl)c2Cl)c1 | 2.5 |
| CC1=CC(C)(C)n2c(O)c(N=NC(N)=S)c3cccc1c32 | 2.69 |
| CCCNc1c(N)c(=O)oc2ccccc12 | -1.25 |

| SMILES | z-score |
| --- | --- |
| CCNC(=S)NNC(=O)c1csc(CC)c1 | -0.163 |
| COc1ccc(OC(C)C(=O)Nc2ccccc2C(F)(F)F)cc1 (centres undefined) | -0.114 |
| Cc1cccc(-n2c(-c3csc(C(C)C)c3)n[nH]c2=S)c1 | 2.87 |
| Cc1ccc(C(C#N)c2ccc3c(C(F)(F)F)cc(C(F)(F)F)nc3n2)cc1 (centres undefined) | 1.26 |
| Cc1nn(C)cc1NC(=O)CC12CC3CC(CC(C3)C1)C2 | -0.0159 |
| CN(C)c1cccc(N=C2C=C(N3CCOCC3)CC(C)(C)C2)c1 | 2.3 |
| COCCn1c(CN(C)Cc2ccccc2)nc2c1c(=O)n(C)c(=O)n2C | -0.377 |
| CCN1CCN(C(=O)c2ccc(Sc3ccccc3Cl)c([N+](=O)[O-])c2)CC1 | 0.195 |
| COC(=O)Cc1c(C)nc2nc(-c3ccccc3)[nH]n2c1=O | -0.455 |
| Cc1cc(C)n(-c2nc3ccccc3c(=O)n2OCC(N)=O)n1 | -0.254 |
| CCOC(=O)c1c(NC(=S)Nc2ccccc2)sc2c1CC(C)(C)SC2 | -0.0674 |
| C=CCn1c(=NC(=O)c2ccco2)sc2cc(C(=O)OC)ccc21 | 0.103 |
| COc1ccc(OCC(=O)Nc2ccc(C)cc2)cc1 | -0.351 |
| COc1cccc(CSc2nc3ccccc3[nH]2)c1 | 2.68 |
| O=C(c1ccc(F)cc1)C1CCN(C(=S)Nc2ccccc2)CC1 | -0.612 |
| COc1ccc(OC)c(NC(=O)CSc2nnc(CNC(=O)c3ccco3)o2)c1 | -0.27 |
| CC(C)CCNC1=CC(=O)CC(c2ccccc2)C1 (centres undefined) | 2.1 |
| O=C(O)C1CCCCC1C(=O)NCc1cn2ccccc2n1 (centres undefined) | -0.352 |
| CCOc1cc(C2NN=C(c3ccccc3)S2)ccc1OCc1ccc(F)cc1 (centres undefined) | 0.745 |
| Cc1ccccc1C(=O)Nc1nnc(-c2ccc(F)cc2)o1 | -0.035 |

| SMILES | z-score |
| --- | --- |
| Cc1[nH]n(-c2ccccc2)c(=O)c1-c1cccc(Cl)c1 | 0.257 |
| COCCNC(=O)c1cc(-c2cccc(OC)c2)on1 | -0.215 |
| CC(C)C(=O)Nc1cccc(NC(=O)c2ccc(Cl)cc2Cl)c1 | -0.304 |
| Cc1cccc(Nc2nc(NCc3ccco3)c3ccccc3n2)c1 | 0.729 |
| Cc1cc(NC(=O)CSc2nc3ccsc3c(=O)n2NC(=O)c2ccccc2)no1 | 3.32 (active) |
| CCc1ccc(-c2nc(-c3ccncc3)no2)cc1 | 2.31 |
| O=C(CSCCO)Nc1cccc([N+](=O)[O-])c1 | -1.53 |
| Cc1cc(C(=O)Nc2sc3c(c2C#N)CCC3)no1 | -0.0664 |
| COc1ccccc1CNCc1ccc(OC)c(OC)c1OC | 2.07 |
| O=C(CNC(=O)c1cccc(F)c1)OCc1cc(=O)n2cc(Br)ccc2n1 | -0.354 |
| COC(=O)NC(=S)Nc1ccc(Oc2ccc(Cl)cc2)c(Cl)c1 | 1.29 |
| CCc1cc(C(=O)NNC(=S)NCc2ccccc2)cs1 | 0.0336 |
| CC(C)C(=O)NC(C)C(c1cccs1)N1CCN(C)CC1 (centres undefined) | 0.199 |
| COC(=O)C1=C(C)NC(=O)/C1=C\c1cccs1 | -0.512 |
| COC(=O)C1CCN(C(=O)CSc2ccccc2)CC1 | -0.196 |
| C=C(C)CNC(=S)Nc1sc2c(c1C(=O)OCC)CC(C)(C)OC2 | 0.296 |
| CCOC(=O)c1cc(OC(=O)c2cccnc2)n(-c2ccccc2)n1 | -0.265 |
| COc1ccc(C(=O)c2cn[nH]c2-c2cc(Cl)ccc2O)cc1 | -0.207 |
| COc1ccccc1NC(=O)c1ccc(COc2ccc3c(c2)CCC3)cc1 | -0.228 |
